Source: PubChem BioAssay (National Center for Advancing Translational Sciences (NCATS))
Hits are enriched below; roughly 19% of the tested compounds scored in any of these assays.
IL1B secr inh = qHTS for Inhibitors of Inflammasome Signaling: IL-1-beta AlphaLISA Primary Screen; THP-1 LPS/ATP IL-1B secretion, AlphaLISA, 16 h; active compounds read low; activity change, % at 57.5 µM; hit rate 4.7% among 360,000; in the data active means activity change below about -50%; inconclusive means mostly about -30% to -49%
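Secreted IL-1B measured by AlphaLISA bead assay after 16 h compound exposure of THP-1 cells; compounds (final up to 57.5 uM) added 1 h before LPS (250 ng/mL) and ATP (1.25 mM) stimulation; lower signal means less secretion.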
TDP1 cell noCPT = qHTS for Inhibitors of human tyrosyl-DNA phosphodiesterase 1 (TDP1): qHTS in cells in absence of CPT. DT40 Tdp1-/- hTDP1 cells, no CPT, ATP luminescence, 48 h. Potency, µM (highest dose often 46.2 µM), inactives show at the highest dose activity change, negative = growth inhibition, actives largely listed as inhibitors. hit rate 15% among 420,000; further: potency means the concentration at half of the fitted maximal effect; nearly all actives have a fitted effect of over 55% in size
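Stably hTDP1-transfected Tdp1-null chicken DT40 cells were treated with library compounds minus camptothecin and grown for at least 48 hr at 37 °C, after which cellular ATP was quantified by luminescence.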
HT1080 IDH1KD tx = qHTS for induction of synthetic lethality in tumor cells producing 2HG: qHTS for the HT-1080-IDH1KD cell line | Potency, µM (top dose mostly 46.1 µM), without a hit: at the highest dose activity, negative = toxicity, actives largely listed as cytotoxic | HT-1080 IDH1 knockdown viability, ATP luminescence, 48 h | AID 686971, 2013 | hit rate 2% among 360,000;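 further: potency means the concentration at half of the fitted maximal effect; 0% = DMSO wells and -100% = cell-free medium wells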
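In this qHTS, HT-1080 cells depleted of IDH1 are exposed for 48 h at 37 °C to compound titrations. Toxicity is scored from CellTiter-Glo luminescence, with DMSO as full viability and medium alone as none.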
HT1080NT lethal = qHTS for induction of synthetic lethality in tumor cells producing 2HG: qHTS for the HT-1080-NT fibrosarcoma cell line. HT-1080-NT fibrosarcoma viability, CellTiter-Glo ATP luminescence, 48 h. hit rate 1.6% among 360,000. Potency, µM (top dose mostly 46.1 µM), inactives show at the top dose activity, negative = less viability, hits mostly cytotoxic;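 further: NT is the 2HG producing partner of a matched IDH1 knockdown line; potency means the concentration at half of the fitted maximal effect; 0% = DMSO-treated cells and -100% = media-only wells without cells; nearly all actives have a fitted effect of over 55% in size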
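Viability of the 2HG-overproducing fibrosarcoma line after 48 hours of compound exposure at 37 degrees C was determined by luminescence with CellTiter-Glo, and concentration-effect curves were then fitted and categorized.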
TDP1 cell CPT = qHTS for Inhibitors of human tyrosyl-DNA phosphodiesterase 1 (TDP1): qHTS in cells in presence of CPT. chicken DT40 Tdp1-/-;hTDP1 cells + 20 nM CPT, ATP luminescence, 48 h. Potency, µM (doses to about 46.2 µM), for inactives: top-dose activity change, negative = growth inhibition, hits mostly inhibitors. hit rate 12% among 420,000; further: potency means the concentration at half of the fitted maximal effect; nearly all actives have a fitted effect of over 55% in size
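Chicken DT40 Tdp1-/- cells complemented with human TDP1, 400 cells/well, exposed to compounds plus 20 nM camptothecin for at least 48 h at 37 C; viability read as ATP content by CellTiter-Glo luminescence.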
Numbers without * were called inactive; ! = not confirmed by another sample; [ ] = remark or other dose. Unless noted, the call rests on the fitted dose curve; in most records, active means well fitted curve in the direction sought with a large enough effect; inconclusive means small, poorly fitted or top-dose-only effect, or another doubt; inactive means no such curve, though single readings can be large; an effect the other way counts as inactive or inconclusive. Unless noted, on the % scale 0 is the no-effect control and ±100 the full control effect.

How did O=C(c1ccccc1)c1ccc(C(=O)N2CCN(c3ccccc3O)CC2)cc1 do in these assays?
IL1B secr inh: inconclusive; TDP1 cell noCPT: 12µM*; HT1080 IDH1KD tx: 1%; HT1080NT lethal: 0%; TDP1 cell CPT: 26µM*

What do the screens show for `COc1ccc(N/C(C)=C/C(=O)c2ccccc2)cc1`?
IL1B secr inh: -1; TDP1 cell noCPT: -21%; HT1080 IDH1KD tx: 4%; HT1080NT lethal: 2%; TDP1 cell CPT: -22%

Results for Cc1ccc(C(=O)NCc2ccccn2)cc1NC1=NC2CS(=O)(=O)CC2S1 (centres undefined) ?
IL1B secr inh: 5; TDP1 cell noCPT: -5%; HT1080 IDH1KD tx: 3%; HT1080NT lethal: 9%; TDP1 cell CPT: -2%

How did COc1cc(-c2noc(C)c2/C=C/c2ccc(N)cc2)cc(OC)c1OC do in these assays?
IL1B secr inh: 97; TDP1 cell noCPT: 1µM*; HT1080 IDH1KD tx: 0.92µM*; HT1080NT lethal: 0.58µM*; TDP1 cell CPT: 1.2µM*

Results for OCCN(Cc1ccccc1)c1ncnc2sccc12 ?
IL1B secr inh: 26; TDP1 cell noCPT: 13µM*; HT1080 IDH1KD tx: -18%; HT1080NT lethal: -14%; TDP1 cell CPT: inconclusive

Results for O=C(NC1CC(=O)N(c2ccccc2)C1)C1CC1 (centres undefined) ?
IL1B secr inh: 6; TDP1 cell noCPT: -3%; HT1080 IDH1KD tx: 19%; HT1080NT lethal: 15%; TDP1 cell CPT: -9%

What do the screens show for `Cc1ccc(C)c(OCCCn2c(-c3ccc(Cl)cc3)nc3ccccc3c2=O)c1`?
TDP1 cell noCPT: -2%; TDP1 cell CPT: -10%

How did O=C(c1ccc(-c2cccc(Cl)c2)o1)N1CCN(c2ccc([N+](=O)[O-])cc2)CC1 do in these assays?
IL1B secr inh: 18; TDP1 cell noCPT: 21µM*; HT1080 IDH1KD tx: 2%; HT1080NT lethal: 0%; TDP1 cell CPT: inconclusive

Results for COC(=O)c1ccccc1NC(=O)Cn1cc(S(=O)(=O)Cc2ccccc2F)c2ccccc21 ?
TDP1 cell noCPT: 21µM*; TDP1 cell CPT: 15µM*

What do the screens show for `O=C1C=CC2=C3c4cc(O)c(O)cc4CC3(O)COC2=C1O` (centres undefined)?
IL1B secr inh: -3; TDP1 cell noCPT: inconclusive; HT1080 IDH1KD tx: -17%; HT1080NT lethal: -26%; TDP1 cell CPT: 16µM*!

How did CCCCNC(=O)CN1C(=O)CSc2ccc(S(=O)(=O)N3CCOCC3)cc21 do in these assays?
IL1B secr inh: -7; TDP1 cell noCPT: -4%; HT1080 IDH1KD tx: 13%; HT1080NT lethal: 10%; TDP1 cell CPT: -2%

How did O=C(NC1CCCCC1)C(c1ccncc1)N(C(=O)c1csnn1)c1ccccc1 (centres undefined) do in these assays?
IL1B secr inh: 5; TDP1 cell noCPT: -16%; HT1080 IDH1KD tx: 17%; HT1080NT lethal: 0%; TDP1 cell CPT: 10%

How did O=C(Nc1ccc2nc(SCC(=O)N3CCOCC3)sc2c1)c1ccccc1Cl do in these assays?
TDP1 cell noCPT: 18µM*; TDP1 cell CPT: inconclusive

Results for CN[C@@H]1[C@@H](O[C@H]2O[C@H](CO)[C@@H](N)[C@H](O)[C@H]2O)O[C@H]2C[C@@H](N)[C@@H](O[C@H]3[C@H](O)[C@@H](O)[C@H](N)C[C@@H]3N)O[C@@H]2[C@@H]1O ?
TDP1 cell noCPT: -4%[21.1 µM]; TDP1 cell CPT: -5%[21.1 µM]

Results for O=C(c1cc(COc2ccc3ncccc3c2)on1)N1CCC(O)CC1 ?
IL1B secr inh: 11; TDP1 cell noCPT: 8.2µM*; HT1080 IDH1KD tx: -2%; HT1080NT lethal: -2%; TDP1 cell CPT: 16µM*

Results for CCNc1ncc2ncc(=O)n(C)c2n1 ?
TDP1 cell noCPT: -29%; TDP1 cell CPT: inconclusive

How did C[C@@H]1CN([C@H](C)CO)C(=O)CCCn2nncc2CO[C@H]1CN(C)Cc1cccc(O)c1 do in these assays?
IL1B secr inh: -18; TDP1 cell noCPT: -5%; HT1080 IDH1KD tx: 1%; HT1080NT lethal: 0%; TDP1 cell CPT: 3%

How did CCN(CC(=O)Nc1ccc(OC)c(Cl)c1)CC(=O)NC(C)C do in these assays?
IL1B secr inh: 8; TDP1 cell noCPT: -15%; HT1080 IDH1KD tx: 22%; HT1080NT lethal: 8%; TDP1 cell CPT: 1%

How did Cc1c(-c2ccccc2)c(-c2ccc(OCCN(C)C)cc2)n2ccccc12 do in these assays?
IL1B secr inh: -59*; TDP1 cell noCPT: inconclusive; HT1080 IDH1KD tx: -20%; HT1080NT lethal: -7%; TDP1 cell CPT: inconclusive

What do the screens show for `O=C(CNc1ccc2ccccc2c1)N/N=C/c1ccccn1`?
IL1B secr inh: 41; TDP1 cell noCPT: 18µM*; HT1080 IDH1KD tx: -28%; HT1080NT lethal: -25%; TDP1 cell CPT: inconclusive

How did COc1ccc(Nc2nc(NCc3ccco3)nc(N3CCOCC3)n2)cc1 do in these assays?
IL1B secr inh: -57*; TDP1 cell noCPT: inconclusive; HT1080 IDH1KD tx: -11%; HT1080NT lethal: -13%; TDP1 cell CPT: inconclusive

How did CCCCOc1ccc(N2C(=O)C(C)CNC2=S)cc1 (centres undefined) do in these assays?
IL1B secr inh: 42; TDP1 cell noCPT: 7%; HT1080 IDH1KD tx: 4%; HT1080NT lethal: 11%; TDP1 cell CPT: 10%

What do the screens show for `CCO[C@H]1OC(C(N)=O)=C[C@@H](c2csc3ccccc23)[C@@H]1CCCO`?
IL1B secr inh: 25; TDP1 cell noCPT: 2%; HT1080 IDH1KD tx: 1%; HT1080NT lethal: 4%; TDP1 cell CPT: -2%

What do the screens show for `O=S(=O)(NC1c2cccc3cccc(c23)C1Sc1ncccn1)c1ccccc1` (centres undefined)?
IL1B secr inh: -3; TDP1 cell noCPT: 21µM*; HT1080 IDH1KD tx: -26%; HT1080NT lethal: -23%; TDP1 cell CPT: inconclusive

How did COC(=O)CCCC1=CC2=C(c3ccccc3)C(=O)C(C)(OC(=O)C3CCCC3)C(=O)C2=CN1Cc1ccc(OC)cc1 (centres undefined) do in these assays?
IL1B secr inh: -15; TDP1 cell noCPT: inconclusive; HT1080 IDH1KD tx: -9%; HT1080NT lethal: -8%; TDP1 cell CPT: 23µM*

Results for O=C(c1cccc(Cl)c1)N1CCC(N2CCC(C(=O)N3CCCC3)CC2)CC1 ?
IL1B secr inh: 15; TDP1 cell noCPT: 14%; HT1080 IDH1KD tx: 14%; HT1080NT lethal: 5%; TDP1 cell CPT: -19%

Results for CCN(CC)c1ncnc2scc(C3COc4ccccc4O3)c12 (centres undefined) ?
IL1B secr inh: -6; TDP1 cell noCPT: inconclusive; HT1080 IDH1KD tx: inconclusive; HT1080NT lethal: inconclusive; TDP1 cell CPT: 16µM*

What do the screens show for `Cc1ccc(CNCC(O)(c2ccccc2)c2ccc(F)cc2)cc1` (centres undefined)?
IL1B secr inh: -17; TDP1 cell noCPT: 21µM*; HT1080 IDH1KD tx: -5%; HT1080NT lethal: -3%; TDP1 cell CPT: inconclusive

What do the screens show for `COc1ccc(S(=O)(=O)Nc2ccc(NC(C)=O)cc2)cc1Br`?
IL1B secr inh: -5; TDP1 cell noCPT: -25%; HT1080 IDH1KD tx: -1%; HT1080NT lethal: -5%; TDP1 cell CPT: -13%

Results for Oc1ccc(CN2CCN(c3ccccc3)CC2)c2cccnc12 ?
IL1B secr inh: 112; TDP1 cell noCPT: 3.3µM*; HT1080 IDH1KD tx: 0.71µM*; HT1080NT lethal: 1.1µM*; TDP1 cell CPT: 5.2µM*

How did O=C(NNC(=O)c1cc(-c2ccccc2)nc2ccccc12)Nc1cccc(Cl)c1 do in these assays?
IL1B secr inh: -11; TDP1 cell noCPT: 21µM*; HT1080 IDH1KD tx: inconclusive; HT1080NT lethal: 18µM*; TDP1 cell CPT: inconclusive
